Assays:
KGF (hKGF) = molecular target: T1, KGF (hKGF) (Homo sapiens, UniProt P21781 P21781:32-194); assay: filter; similar to random RNA; details: label: 5'-biotin for BIAcore specificity; proposed double pseudoknot; ssRNA; 2'-F C and U
T1 sequence: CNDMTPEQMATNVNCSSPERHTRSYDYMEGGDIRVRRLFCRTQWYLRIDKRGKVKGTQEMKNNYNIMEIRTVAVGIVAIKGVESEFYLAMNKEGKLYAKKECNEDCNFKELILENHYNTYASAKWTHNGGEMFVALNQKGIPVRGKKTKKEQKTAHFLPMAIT

VEGF (hVEGF) = VEGF (hVEGF) (Homo sapiens, UniProt P15692-4 P15692-4:27-191); assay: filter; similar to random RNA; details: chain copies: 2; label: 5'-biotin for BIAcore specificity; proposed double pseudoknot; ssRNA; 2'-F C and U
TGF-beta2 = molecular target: T2, TGF-beta2 (Homo sapiens, UniProt P61812 P61812:303-414); assay: filter; similar to random RNA by filter; details: chain copies: 2; label: 5'-biotin for BIAcore specificity; proposed double pseudoknot; ssRNA; 2'-F C and U
T2 sequence: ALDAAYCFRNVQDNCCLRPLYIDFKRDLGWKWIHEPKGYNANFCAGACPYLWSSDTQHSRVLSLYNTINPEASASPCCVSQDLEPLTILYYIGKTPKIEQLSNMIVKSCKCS

Sequence of VEGF (hVEGF) (P15692 other isoform, or with tags, fused parts or gaps): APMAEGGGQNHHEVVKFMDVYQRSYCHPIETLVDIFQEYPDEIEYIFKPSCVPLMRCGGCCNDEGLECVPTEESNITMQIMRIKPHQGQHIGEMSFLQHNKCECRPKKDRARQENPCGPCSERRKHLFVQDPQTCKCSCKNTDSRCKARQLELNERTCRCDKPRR

Sequence: GGGAGGACGAUGCGGGGGUUAUUGGGCGUCAACAUCCCCGAUUCUUUUCACGUCCAGACGACUCGCCCGA
- binding signal (KGF (hKGF)): > 34000 fold Kd vs hTGF-beta1
- binding signal (VEGF (hVEGF)): > 340000 fold Kd vs hTGF-beta1
- binding signal (TGF-beta2): > 340000 fold Kd vs hTGF-beta1

Sequence: GGGAGGACGAUGCGGUUAUGGGCGUCAACACCGCUAUUACAGUUUUCGCCUCCCCCAGACGACUCGCCCGA
- binding signal (KGF (hKGF)): > 34000 fold Kd vs hTGF-beta1
- binding signal (VEGF (hVEGF)): > 340000 fold Kd vs hTGF-beta1
- binding signal (TGF-beta2): > 340000 fold Kd vs hTGF-beta1
